Assay [1] deals with T1, Ephrin type-A receptor 3 (Homo sapiens) (UniProt P29320).
T1 sequence (whole entry): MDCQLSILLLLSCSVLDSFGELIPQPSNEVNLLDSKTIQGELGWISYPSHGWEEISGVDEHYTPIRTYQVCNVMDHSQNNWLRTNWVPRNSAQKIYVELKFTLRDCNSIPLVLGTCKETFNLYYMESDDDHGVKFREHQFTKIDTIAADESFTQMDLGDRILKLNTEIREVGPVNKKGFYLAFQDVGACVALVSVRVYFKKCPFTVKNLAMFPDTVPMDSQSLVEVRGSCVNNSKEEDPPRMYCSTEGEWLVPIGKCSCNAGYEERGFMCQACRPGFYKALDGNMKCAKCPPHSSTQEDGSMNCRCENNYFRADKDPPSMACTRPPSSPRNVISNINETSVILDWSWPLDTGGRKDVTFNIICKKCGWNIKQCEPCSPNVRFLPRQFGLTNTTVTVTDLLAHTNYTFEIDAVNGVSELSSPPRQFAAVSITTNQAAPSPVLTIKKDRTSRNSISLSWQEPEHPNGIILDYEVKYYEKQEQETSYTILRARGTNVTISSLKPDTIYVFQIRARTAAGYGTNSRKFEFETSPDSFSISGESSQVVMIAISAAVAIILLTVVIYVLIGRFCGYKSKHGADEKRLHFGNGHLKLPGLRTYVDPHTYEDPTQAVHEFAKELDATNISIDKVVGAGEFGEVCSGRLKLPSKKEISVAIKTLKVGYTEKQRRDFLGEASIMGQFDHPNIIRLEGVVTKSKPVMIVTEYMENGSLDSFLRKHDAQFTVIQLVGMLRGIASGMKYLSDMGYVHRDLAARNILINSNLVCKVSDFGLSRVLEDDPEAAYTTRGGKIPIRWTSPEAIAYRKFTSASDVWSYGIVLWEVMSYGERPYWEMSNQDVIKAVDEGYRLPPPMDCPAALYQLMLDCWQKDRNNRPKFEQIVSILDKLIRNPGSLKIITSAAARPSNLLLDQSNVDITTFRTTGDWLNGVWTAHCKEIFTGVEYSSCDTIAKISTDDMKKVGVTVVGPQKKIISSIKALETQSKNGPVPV
Conditions: at 10 µM.

Assay [2] concerns the target Ephrin type-A receptor 4 (Homo sapiens) (UniProt P54764). Conditions: at 1 µM.
For assay [3] the target is unchanged. The conditions noted are these: at 10 µM.
The target in assay [4] is Ephrin type-A receptor 5 (Homo sapiens) (UniProt P54756). The conditions noted are these: at 1 µM.
Assay [5] shares this target. The conditions noted are these: at 10 µM.
In assay [6] the target is Ephrin type-A receptor 7 (Homo sapiens) (UniProt Q15375). The conditions noted are these: at 1 µM.
Assay [7] shares this target. The conditions noted are these: at 10 µM.
In assay [8] the target is T2, Ephrin type-A receptor 8 (Homo sapiens) (UniProt P29322).
T2 sequence (whole entry): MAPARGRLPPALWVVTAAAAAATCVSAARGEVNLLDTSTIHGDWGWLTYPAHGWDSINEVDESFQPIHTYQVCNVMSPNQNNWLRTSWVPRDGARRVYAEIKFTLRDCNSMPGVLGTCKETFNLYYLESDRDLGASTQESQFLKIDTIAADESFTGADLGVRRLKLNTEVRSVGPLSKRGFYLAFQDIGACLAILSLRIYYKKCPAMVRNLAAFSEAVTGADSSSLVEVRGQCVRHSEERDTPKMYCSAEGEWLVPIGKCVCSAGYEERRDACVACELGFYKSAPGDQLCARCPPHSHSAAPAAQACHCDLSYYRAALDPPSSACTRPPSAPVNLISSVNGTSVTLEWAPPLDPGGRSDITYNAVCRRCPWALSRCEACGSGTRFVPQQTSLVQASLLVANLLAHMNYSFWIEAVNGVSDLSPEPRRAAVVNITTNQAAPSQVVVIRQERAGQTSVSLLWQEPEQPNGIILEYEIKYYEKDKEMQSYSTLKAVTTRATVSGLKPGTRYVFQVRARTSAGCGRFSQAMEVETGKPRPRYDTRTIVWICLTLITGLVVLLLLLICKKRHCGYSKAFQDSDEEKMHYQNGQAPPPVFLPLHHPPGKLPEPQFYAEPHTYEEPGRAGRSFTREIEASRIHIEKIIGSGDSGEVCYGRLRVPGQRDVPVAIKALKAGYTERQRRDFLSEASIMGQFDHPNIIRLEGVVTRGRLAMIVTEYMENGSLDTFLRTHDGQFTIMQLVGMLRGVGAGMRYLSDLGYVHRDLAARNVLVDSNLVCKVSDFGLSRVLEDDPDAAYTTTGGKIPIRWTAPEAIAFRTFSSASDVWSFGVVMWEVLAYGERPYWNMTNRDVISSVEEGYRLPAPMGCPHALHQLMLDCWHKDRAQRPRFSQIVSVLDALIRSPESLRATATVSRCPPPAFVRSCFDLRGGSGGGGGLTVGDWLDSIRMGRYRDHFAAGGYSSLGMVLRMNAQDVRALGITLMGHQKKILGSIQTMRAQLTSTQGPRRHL
The conditions noted are these: at 1 µM.

Assay [9] deals with T2, Ephrin type-A receptor 8 (Homo sapiens). Conditions: at 10 µM.
Assay [10] has as its target T3, Ephrin type-B receptor 1 (Homo sapiens) (UniProt P54762).
T3 sequence (whole entry): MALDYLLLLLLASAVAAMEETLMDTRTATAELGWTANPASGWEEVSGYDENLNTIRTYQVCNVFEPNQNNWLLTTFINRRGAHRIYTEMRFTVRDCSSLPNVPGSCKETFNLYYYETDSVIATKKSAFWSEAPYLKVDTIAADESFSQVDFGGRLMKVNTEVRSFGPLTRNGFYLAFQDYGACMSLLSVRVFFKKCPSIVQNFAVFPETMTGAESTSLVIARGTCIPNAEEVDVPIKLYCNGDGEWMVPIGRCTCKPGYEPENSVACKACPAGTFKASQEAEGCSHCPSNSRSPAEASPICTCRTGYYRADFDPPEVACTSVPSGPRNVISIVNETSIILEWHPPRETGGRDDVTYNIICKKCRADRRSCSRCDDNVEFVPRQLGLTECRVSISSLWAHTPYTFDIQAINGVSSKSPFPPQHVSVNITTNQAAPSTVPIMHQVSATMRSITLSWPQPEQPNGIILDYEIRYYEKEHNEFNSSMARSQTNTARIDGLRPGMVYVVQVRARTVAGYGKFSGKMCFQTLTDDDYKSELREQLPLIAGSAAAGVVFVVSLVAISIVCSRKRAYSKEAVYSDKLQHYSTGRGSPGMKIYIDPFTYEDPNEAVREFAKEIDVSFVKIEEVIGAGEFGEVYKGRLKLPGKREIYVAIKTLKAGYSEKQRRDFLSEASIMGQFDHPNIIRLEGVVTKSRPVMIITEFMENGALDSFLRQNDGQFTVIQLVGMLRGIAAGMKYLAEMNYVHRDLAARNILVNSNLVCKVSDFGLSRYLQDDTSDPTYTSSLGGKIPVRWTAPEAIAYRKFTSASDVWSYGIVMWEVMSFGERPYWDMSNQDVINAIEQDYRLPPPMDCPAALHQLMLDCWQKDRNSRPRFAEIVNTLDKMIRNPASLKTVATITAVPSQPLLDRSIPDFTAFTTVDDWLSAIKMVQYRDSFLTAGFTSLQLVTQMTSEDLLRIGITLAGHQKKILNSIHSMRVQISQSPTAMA
The conditions noted are these: at 1 µM.

Residual activity data for one molecule are collected here from ChEMBL document CHEMBL2218924, “A broad activity screen in support of a chemogenomic map for kinase signalling research and drug discovery” (Biochem J, 2013).

Sequence of Ephrin type-A receptor 5 (Homo sapiens) (P54756 whole entry): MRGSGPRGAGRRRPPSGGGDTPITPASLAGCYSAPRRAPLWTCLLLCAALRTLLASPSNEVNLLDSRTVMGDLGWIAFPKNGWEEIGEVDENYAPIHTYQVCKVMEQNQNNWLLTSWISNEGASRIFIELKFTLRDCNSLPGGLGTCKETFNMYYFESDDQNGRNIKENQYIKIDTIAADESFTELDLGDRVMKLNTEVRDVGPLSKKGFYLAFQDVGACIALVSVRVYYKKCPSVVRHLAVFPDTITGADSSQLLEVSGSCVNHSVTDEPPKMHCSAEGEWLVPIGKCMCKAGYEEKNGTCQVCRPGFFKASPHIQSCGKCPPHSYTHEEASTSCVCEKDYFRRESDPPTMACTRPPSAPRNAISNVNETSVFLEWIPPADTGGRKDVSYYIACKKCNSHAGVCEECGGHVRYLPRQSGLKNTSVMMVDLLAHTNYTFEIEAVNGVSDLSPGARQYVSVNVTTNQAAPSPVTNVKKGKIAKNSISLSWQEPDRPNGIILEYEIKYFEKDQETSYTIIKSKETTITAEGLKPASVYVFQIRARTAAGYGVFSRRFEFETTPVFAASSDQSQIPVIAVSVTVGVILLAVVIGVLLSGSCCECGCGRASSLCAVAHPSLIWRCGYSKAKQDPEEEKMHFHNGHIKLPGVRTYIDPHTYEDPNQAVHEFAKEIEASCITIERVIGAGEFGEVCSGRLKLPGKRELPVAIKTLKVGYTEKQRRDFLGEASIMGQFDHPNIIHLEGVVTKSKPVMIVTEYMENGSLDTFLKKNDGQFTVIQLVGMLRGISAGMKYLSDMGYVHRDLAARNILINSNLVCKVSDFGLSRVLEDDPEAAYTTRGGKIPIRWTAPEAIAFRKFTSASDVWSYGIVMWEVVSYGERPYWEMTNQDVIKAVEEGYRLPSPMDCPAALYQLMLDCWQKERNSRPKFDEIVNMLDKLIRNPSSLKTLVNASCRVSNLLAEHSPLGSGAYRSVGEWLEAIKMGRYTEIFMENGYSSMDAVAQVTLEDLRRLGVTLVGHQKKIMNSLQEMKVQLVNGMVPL
Sequence of Ephrin type-A receptor 7 (Homo sapiens) (Q15375 28-998 limits assumed): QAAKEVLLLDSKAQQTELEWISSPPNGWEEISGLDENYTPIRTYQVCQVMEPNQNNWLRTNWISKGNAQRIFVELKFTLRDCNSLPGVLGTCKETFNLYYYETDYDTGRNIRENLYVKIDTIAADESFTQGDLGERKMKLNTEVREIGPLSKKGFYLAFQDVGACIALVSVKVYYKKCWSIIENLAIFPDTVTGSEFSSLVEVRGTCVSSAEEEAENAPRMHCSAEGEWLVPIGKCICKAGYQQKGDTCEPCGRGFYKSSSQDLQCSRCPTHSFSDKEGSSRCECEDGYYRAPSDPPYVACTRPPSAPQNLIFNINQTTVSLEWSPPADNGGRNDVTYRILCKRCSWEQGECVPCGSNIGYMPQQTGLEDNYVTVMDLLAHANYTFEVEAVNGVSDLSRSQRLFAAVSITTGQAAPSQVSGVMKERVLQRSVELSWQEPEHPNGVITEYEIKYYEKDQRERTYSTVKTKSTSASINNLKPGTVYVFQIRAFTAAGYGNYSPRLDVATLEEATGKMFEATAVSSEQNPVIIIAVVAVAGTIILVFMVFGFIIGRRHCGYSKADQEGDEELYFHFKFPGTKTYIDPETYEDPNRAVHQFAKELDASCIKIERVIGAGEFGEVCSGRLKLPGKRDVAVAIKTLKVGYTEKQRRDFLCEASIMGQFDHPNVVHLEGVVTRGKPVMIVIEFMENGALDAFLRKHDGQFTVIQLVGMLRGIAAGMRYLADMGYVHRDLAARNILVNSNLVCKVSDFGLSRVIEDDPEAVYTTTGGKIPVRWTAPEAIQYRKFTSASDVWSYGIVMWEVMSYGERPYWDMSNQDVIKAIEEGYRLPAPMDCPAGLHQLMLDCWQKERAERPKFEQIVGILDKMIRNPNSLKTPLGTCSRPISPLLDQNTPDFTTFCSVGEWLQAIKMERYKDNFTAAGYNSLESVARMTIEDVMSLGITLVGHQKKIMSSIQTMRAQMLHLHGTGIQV
Sequence of Ephrin type-A receptor 4 (Homo sapiens) (P54764 whole entry): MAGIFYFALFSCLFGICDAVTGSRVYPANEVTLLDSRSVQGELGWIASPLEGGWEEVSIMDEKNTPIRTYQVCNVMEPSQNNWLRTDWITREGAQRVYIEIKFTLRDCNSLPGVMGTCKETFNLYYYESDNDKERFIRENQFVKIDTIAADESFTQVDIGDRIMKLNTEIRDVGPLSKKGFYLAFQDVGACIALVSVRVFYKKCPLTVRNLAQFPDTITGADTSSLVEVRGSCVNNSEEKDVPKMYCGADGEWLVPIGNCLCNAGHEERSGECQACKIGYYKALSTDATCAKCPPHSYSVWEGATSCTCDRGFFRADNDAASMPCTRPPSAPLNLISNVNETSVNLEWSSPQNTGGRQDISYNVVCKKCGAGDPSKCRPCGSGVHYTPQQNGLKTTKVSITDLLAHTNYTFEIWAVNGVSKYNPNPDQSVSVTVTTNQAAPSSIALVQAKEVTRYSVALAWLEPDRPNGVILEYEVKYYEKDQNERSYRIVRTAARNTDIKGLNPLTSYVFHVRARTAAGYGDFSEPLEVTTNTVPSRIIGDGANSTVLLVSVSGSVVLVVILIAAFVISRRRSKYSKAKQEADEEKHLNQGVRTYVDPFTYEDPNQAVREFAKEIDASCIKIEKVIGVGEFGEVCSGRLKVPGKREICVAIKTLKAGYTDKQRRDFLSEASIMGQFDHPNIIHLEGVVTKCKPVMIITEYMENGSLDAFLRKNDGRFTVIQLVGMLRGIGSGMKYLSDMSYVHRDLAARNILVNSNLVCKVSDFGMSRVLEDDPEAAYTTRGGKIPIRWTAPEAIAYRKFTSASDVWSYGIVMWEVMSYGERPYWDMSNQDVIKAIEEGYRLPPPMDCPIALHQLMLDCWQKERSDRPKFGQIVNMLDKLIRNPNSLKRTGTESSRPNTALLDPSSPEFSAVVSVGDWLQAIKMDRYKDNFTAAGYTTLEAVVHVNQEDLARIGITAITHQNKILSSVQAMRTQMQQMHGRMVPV

Regarding `O=C1Nc2cc(Br)ccc2/C1=C1/Nc2ccccc2/C1=N\O`, the residual activity turned out to be 3% in assay [1]; 109% in assay [2]; 98% in assay [3]; 37% in [4]; 42% in assay [5]; 68% in assay [6]. In addition, the residual activity in assay [7] was found to be 20%; in [8], 69%; in assay [9], 82%; in assay [10], 34%.

A word on the residual activity: it is the signal under treatment as a percentage of the control signal.
